Results published in ChEMBL document CHEMBL3988442, “University of Dundee, Small-Polar-MMV Screening Library” (2021).

Tests used:
[1] = target: T1, Aspartate--tRNA(Asp/Asn) ligase (Mycobacterium tuberculosis (strain ATCC 25618 / H37Rv)) (UniProt P9WFW3); test: Assay for Asp RNA synthetase-1 from Mycobacterium tuberculosis; assay type: functional; design: scale not given: direction of the effect not stated beside the values; conditions: 30 µM; note: in the data most compounds retested in dose-response had high values
T1 sequence (whole entry): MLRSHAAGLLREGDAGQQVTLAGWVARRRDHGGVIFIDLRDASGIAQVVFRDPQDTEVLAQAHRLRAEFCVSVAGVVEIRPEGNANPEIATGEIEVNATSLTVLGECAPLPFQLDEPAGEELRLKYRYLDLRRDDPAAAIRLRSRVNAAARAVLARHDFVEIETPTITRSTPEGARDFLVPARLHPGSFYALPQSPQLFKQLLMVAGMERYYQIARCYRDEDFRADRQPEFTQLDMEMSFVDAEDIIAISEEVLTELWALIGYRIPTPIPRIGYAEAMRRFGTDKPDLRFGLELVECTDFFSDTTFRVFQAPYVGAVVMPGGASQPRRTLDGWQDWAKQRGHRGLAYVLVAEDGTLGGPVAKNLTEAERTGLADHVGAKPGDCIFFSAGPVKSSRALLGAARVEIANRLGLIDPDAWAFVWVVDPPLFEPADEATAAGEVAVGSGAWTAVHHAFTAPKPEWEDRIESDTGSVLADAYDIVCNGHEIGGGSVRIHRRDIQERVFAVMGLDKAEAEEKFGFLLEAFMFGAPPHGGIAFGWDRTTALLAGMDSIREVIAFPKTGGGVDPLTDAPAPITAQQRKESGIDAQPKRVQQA

[2] = target: Shiga toxin 2 (Escherichia coli O157:H7) (UniProt P09385+P09386); test: E. coli 0.157:H7 Shiga Toxin SOP - stx2 screening assay; assay type: functional; design: scale not given: direction of the effect not stated beside the values; conditions: 30 µM

SMILES | Percent Effect [1] [%] | Percent Effect [2] [%]
CCOC(=O)N1CCN(Cc2ccc(OCc3nccn3C)cc2)CC1 | -4.7 | -21.9
CC(Cn1ccnc1)NC(=O)C1(c2ccc(F)cc2)CC1 (stereo not drawn) | -1.46 | 2.06
O=C1CC(c2ccccc2F)c2c(n3ccsc3nc2=O)N1 (stereo not drawn) | 1.48 | -23
CNS(=O)(=O)c1cc(C(=O)NC2CCOc3ccccc32)cc(C)c1C (stereo not drawn) | -2.19 | 3.19
Cc1ccc(CN2Cc3nnn(C)c3C(COCCN(C)C)C2)s1 (stereo not drawn) | -3 | -6.76
CC(NC(=O)N1CCN(c2ccccc2)CC1)c1nncn1C (stereo not drawn) | 1.07 | -28.9
CC(C)Oc1cccc(CNC(=O)NC(C)(C(=O)O)c2ccco2)c1 (stereo not drawn) | 1.32 | 25.1
Cc1cc(-c2cnc(N3CCN(C)CC3)nc2-c2ccc(C)s2)on1 | -3.23 | -24.7
CC(C)NC(=O)N1CC[C@@H]2CN(Cc3cccc(Cl)c3)S(=O)(=O)[C@@H]2CC1 | 5.42 | -9.22
CC1(C)Cc2ccccc2-c2nc(NCCO)[nH]c(=O)c21 | 3.08 | 0.00332
CCc1noc(C2CCCCN2C(=O)c2ccoc2C)n1 (stereo not drawn) | -4.38 | -33.6
COc1cc(C)nc(N2CCN(C(=O)c3ccccc3C)CC2)n1 | 6.7 | 3.55
CCN(Cc1ccc2c(c1)OCCO2)C(=O)NCc1cc[nH]n1 | 3.66 | 27.9
CNS(=O)(=O)c1cccc(CNC(=O)c2c(C)nn(C)c2C)c1 | -4.44 | 8.19
Cc1ncccc1NC(=O)C1=NOC2(CCN(Cc3nccs3)C2)C1 (stereo not drawn) | 10.6 | -15.4
Cc1nn(C)c(C)c1CNC1CCOc2ccccc21 (stereo not drawn) | -0.466 | 8.07
CCn1cc(CN2CCCC(c3[nH]ncc3S(C)(=O)=O)C2)cn1 (stereo not drawn) | -1.6 | -18.8
CCc1nc(CN2CCCN(C(=O)CCSC)CC2)cs1 | -2.35 | -65.7
Cc1nn(C)c(N(C)C)c1CNC1CCc2c(F)cccc21 (stereo not drawn) | -3.35 | 33.1
